The results in this text go back to PubChem BioAssay AID1423 (NMMLSC, 2008).

Each structure is given as a SMILES string. The whole screen tested about 220,000 compounds, of which about 750 (0.34%) were called active. The sample as a whole holds a higher share of actives than the screen did. Unmarked numbers belong to inactive results. Cut-off read from the data, not from the text of the source: active = response below about 60% or above about 140%; inactive = in between.

The target in the assay is Guanine nucleotide-binding protein G(o) subunit alpha (Homo sapiens) (UniProt P09471). The assay can be described thus: RGS8-Galphao binding modulators, primary screen, biochemical, multiplexed bead flow cytometry (AID 1423).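 Note: Galphao activated as the GDP aluminium fluoride complex binding bead-coupled RGS8.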 The conditions noted are these: at 10 µM, actives lie on both sides. (A flow cytometer gives signals particle by particle.)
Chain of Guanine nucleotide-binding protein G(o) subunit alpha (Homo sapiens) (P09471 whole entry, looked up): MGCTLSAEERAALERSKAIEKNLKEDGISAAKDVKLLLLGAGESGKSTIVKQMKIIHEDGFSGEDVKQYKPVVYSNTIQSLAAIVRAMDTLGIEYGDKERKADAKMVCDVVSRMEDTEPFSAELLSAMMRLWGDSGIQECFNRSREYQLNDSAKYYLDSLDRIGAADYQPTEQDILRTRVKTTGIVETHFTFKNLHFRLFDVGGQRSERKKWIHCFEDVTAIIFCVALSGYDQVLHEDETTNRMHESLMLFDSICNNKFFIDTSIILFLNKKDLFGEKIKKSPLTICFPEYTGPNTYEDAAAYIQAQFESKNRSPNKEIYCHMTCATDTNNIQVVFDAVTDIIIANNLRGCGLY
As to `CC(=O)n1cc([C@@H]2C=C(C(=O)N3CCN(Cc4ccc5c(c4)OCO5)CC3)O[C@H](OCc3ccc(CO)cc3)C2)c2ccccc21`, the response (percent of control binding) is 102%. Regarding `COc1ccc(C(=O)NNc2cc(C)nc(NNC(=O)c3ccc(OC)cc3)n2)cc1`, the response (percent of control binding) was 54% (active).

In the case of `Cc1cc(C)cc(N(CC(=O)Nc2c(C)n(C)n(-c3ccccc3)c2=O)S(C)(=O)=O)c1`, the response (percent of control binding) was 1.54% (active). As to `CCc1ccc(C(=O)OCC(=O)Nc2cccc(S(=O)(=O)NC3=NCCCCC3)c2)cc1`, the response (percent of control binding) was 104%. On to `COc1cc(/C=C(/NC(=O)c2ccc(Cl)cc2Cl)C(=O)O)cc(OC)c1OC`, for which the response (percent of control binding) is 75.5%. For the compound `CC(=O)NC1C(OCc2ccccc2)OC(COC(C)=O)C(OC(C)=O)C1OC(C)=O` (stereo unspecified), the response (percent of control binding) was 105%. For `COC(=O)C1=C(C)NC(=O)/C1=C/c1ccc(CNS(=O)(=O)c2ccc(C)cc2)o1`, the response (percent of control binding) is 91%. In the case of `O=[N+]([O-])C(=c1ccc2c(c1)N1C3=C(CCCC3)CC3CCCCC31N=2)[N+](=O)[O-]` (stereo unspecified), the response (percent of control binding) is 43.8% (active).

Consider `O=Cc1ccc(OCc2cn3ccccc3n2)cc1`, for which the response (percent of control binding) was 101%.

As for `O=C(O)c1ccc2c3c(cccc13)C(=O)N(OS(=O)(=O)c1ccccc1)C2=O`, the response (percent of control binding) is 98.5%. For `O=C1C2N=NN(CC(=O)N3N=C(c4cccc5ccccc45)CC3c3ccccc3)C2C(=O)N1c1ccccc1` (stereo unspecified) the value was 90.3%. In the case of `CC(=O)c1c(C)[nH]c(C(=O)OCC(=O)Nc2sc3c(c2C#N)CCCC3)c1C`, the response (percent of control binding) was 101%. Regarding `COc1ccc(OC)c(-n2c(-c3ccn[nH]3)n[nH]c2=S)c1`, the response (percent of control binding) was 98.6%. For `O=C(CN1CCOCC1)Nc1ccccc1` the value was 145% [activator] (active); for `O=C(COC(=O)CC1CC2CCC1C2)NC(=O)NC1CCCC1` (stereo unspecified), 102%.

In the case of `O=C(Nc1nnc(Cc2ccc(Cl)cc2)s1)c1ccncc1`, the response (percent of control binding) is 101%.

On to `CCc1nn(-c2cc(Oc3cccc4ccccc34)nc(-c3ccccc3)n2)c(N)c1C#N`, for which the response (percent of control binding) is 105%. On to `O=C(NCCCN1CCOCC1)c1ccccc1NS(=O)(=O)c1ccc(Br)cc1`, for which the response (percent of control binding) is 99.3%. Consider `O=C(CSc1nnc2n1CCCN2)c1ccccc1`, for which the response (percent of control binding) was 104%. For `Cc1ccc(NC(=O)NCC(c2cccnc2)N2CCOCC2)cc1` (stereo unspecified) the value was 103%; for `Cc1ccc(NCc2n[nH]c(=S)n2-c2ccccc2)cc1Cl`, 99.7%. For `Cc1onc(-c2ccc(Cl)cc2)c1-c1ccnn1S(=O)(=O)c1ccc(Cl)cc1` the value was 98.9%. Consider `S=C1NC(c2ccccc2)=NCN1c1ccc(Br)cc1`, for which the response (percent of control binding) is 106%.

On to `NC(=O)CSc1c[nH]c2ccccc12`, for which the response (percent of control binding) was 27.5% (active). On to `Cc1ccc(Cn2ccc(NC(=O)c3cc(C(C)C)on3)n2)cc1`, for which the response (percent of control binding) is 55.8% (active). As for `CC(C)Cc1nc(Nc2ccc(S(=O)(=O)N3CCCC3)cc2)c2nnn(Cc3ccccc3)c2n1`, the response (percent of control binding) is 141% [activator] (active). As for `CC(=O)c1cccc(-n2nnnc2SCC(=O)NNC(=O)C2CCCCC2)c1`, the response (percent of control binding) is 91.2%. On to `CCCc1ccc(C(=O)[C@@H]2[C@@H](C(C)=O)N3c4ccc(F)cc4C=C[C@@H]3[C@@]23C(=O)Nc2ccccc23)cc1`, for which the response (percent of control binding) was 94.4%. With `O=C(CN1CCOCC1)Nc1ccc(NC(=O)CN2CCOCC2)c(Cl)c1`, the response (percent of control binding) was 100%. Regarding `COc1ccccc1C(=O)n1nc(-c2ccccc2)nc1N`, the response (percent of control binding) was 101%. Take `CC(NC(=O)CCC(=O)N1CCN(S(=O)(=O)c2ccc(Cl)cc2)CC1)c1ccccc1` (stereo unspecified): the response (percent of control binding) is 101%. As to `COc1cccc2c(N/N=C/c3ccco3)cc(C)nc12`, the response (percent of control binding) is 96.9%. For `Cc1ccc(Cn2c(SCC(=O)N/N=C/c3ccccc3OCC(=O)O)nc3ccccc32)cc1`, the response (percent of control binding) is 104%. For the compound `COc1ccc(CCC(=O)OCC(=O)Nc2ccc(C)c(S(=O)(=O)N(C)C)c2)cc1`, the response (percent of control binding) was 57.7% (active). `CCc1nnc(NC(=O)CCCSc2nc3ccccc3[nH]2)s1`: the response (percent of control binding) was 101%.

With `Cc1nc2cc(NC(=O)NC3CC3)ccc2n1C`, the response (percent of control binding) was 103%.

`Cc1nnc(-c2ccc(Oc3ccc(C)c(C)c3)c([N+](=O)[O-])c2)o1`: the response (percent of control binding) is 99.2%. On to `CCOC(=O)C1=C(C)NC(=O)N(C(C)=O)C1c1ccc(Cl)cc1` (stereo unspecified), for which the response (percent of control binding) was 103%. For the compound `O=C(CSc1nnc(-c2cccs2)n1Cc1ccccc1)N1CCc2ccccc2C1`, the response (percent of control binding) is 97%. Turning to `O=C(Cn1nnc(-c2ccccc2)n1)N/N=C/c1ccc(-c2ccc(Cl)cc2)o1`, the response (percent of control binding) is 101%. On to `COc1ccc(C(=O)NNC(=O)c2cc(C)[nH]n2)cc1`, for which the response (percent of control binding) is 121%. As for `CCCCC(CC(C)O)c1n[nH]c(=S)n1-c1ccccc1` (stereo unspecified), the response (percent of control binding) was 108%. For `CCCn1nnnc1NC(=O)COc1ccc(Cl)cc1C` the value was 11.9% (active); for `Cc1ccc(/C=N/NC(=O)CSc2ccccn2)o1`, 101%. For `C=C(C)CNC(=S)/N=c1\scc(C)n1CC` the value was 98.7%; for `O=S(=O)(c1ccccc1)N(CC(O)CN1CCCCC1)c1ccccc1` (stereo unspecified), 101%; for `O=C(NCc1ccc(F)cc1)C1CCC(CNc2c(N3CCOCC3)c(=O)c2=O)CC1` (stereo unspecified), 8.33% (active).

With `Cc1ccc(N2C(=O)C(Cc3ccccc3)NC2=S)cc1` (stereo unspecified), the response (percent of control binding) is 102%. For `COc1ccc(C2C(C#N)=C(N)N(c3ncn[nH]3)C3=C2C(=O)CCC3)cc1` (stereo unspecified) the value was 100%. As to `O=C(COc1ccccc1)N1CCc2ccccc2C1`, the response (percent of control binding) was 101%.

In the case of `COc1ccc(/C(O)=C2\C(=O)C(=O)N(Cc3ccco3)C2c2ccc(OC)cc2OC)cc1` (stereo unspecified), the response (percent of control binding) is 98.3%. For `CCOC(=O)C1C(c2ccc(Cl)cc2)NC(=S)NC1(O)C(F)(F)F` (stereo unspecified) the value was 102%; for `CCN(CC)CCNCC(=O)Nc1ccc(Oc2ccccc2)cc1`, 99.5%; for `O=C(COC(=O)/C=C/c1ccc2c(c1)OCO2)NC1CCS(=O)(=O)C1` (stereo unspecified), 99.8%. For `COc1ccc(CNC(=O)C2CCC(CNc3c(N4CCOCC4)c(=O)c3=O)CC2)cc1` (stereo unspecified) the value was 103%. As to `COc1ccc(NC(=S)N2CCc3cc(OC)c(OC)cc3C2)cc1`, the response (percent of control binding) was 103%. Consider `CCN(CC(=O)NCc1cccs1)C(=O)c1ccccc1F`, for which the response (percent of control binding) was 99.2%. For the compound `CCn1c(CNS(=O)(=O)c2ccc(Cl)cc2)n[nH]c1=S`, the response (percent of control binding) is 100%. As to `O=C(OCC1O[C@@H](OC(=O)c2cc(O)c(O)c(O)c2)[C@@H](OC(=O)c2cc(O)c(O)c(O)c2)[C@@H](OC(=O)c2cc(O)c(O)c(O)c2)[C@@H]1OC(=O)c1cc(O)c(O)c(O)c1)c1cc(O)c(O)c(O)c1` (stereo partly specified), the response (percent of control binding) is 46.9% (active). In the case of `O=C(CN1CCCCCC1)N1c2ccccc2Sc2ccc(C(F)(F)F)cc21`, the response (percent of control binding) was 107%. Turning to `Cc1c(C(=O)Nc2ccccc2Cl)oc2ccc(S(=O)(=O)N3CCC4(CC3)OCCO4)cc12`, the response (percent of control binding) is 105%. `CC(OC(=O)c1ccc2ccccc2n1)C(=O)c1ccccc1` (stereo unspecified): the response (percent of control binding) was 103%.

For `Cc1ccc(N2C(=O)C3CC3C2=O)cc1` (stereo unspecified), the response (percent of control binding) was 101%. On to `Clc1ccc(Nc2ncnc3c2nnn3Cc2ccccc2)cc1`, for which the response (percent of control binding) is 99.3%. `COc1ccc(C(=O)COC(=O)c2ccc3ccccc3n2)cc1`: the response (percent of control binding) is 28.9% (active). On to `O=C(N/N=C/c1cccc([N+](=O)[O-])c1)c1ccncc1`, for which the response (percent of control binding) was 99.5%.

As to `Cc1noc(C)c1S(=O)(=O)N(C)Cc1ccccc1`, the response (percent of control binding) is 98%. Take `CC(=O)c1ccc(N=C2SCCCN2C(=O)C2CCCCC2)cc1`: the response (percent of control binding) is 95.4%.

Regarding `CCOC(=O)C1=C(c2ccccc2)N=C2SCC(=O)N2C1c1ccc(O)c(OC)c1` (stereo unspecified), the response (percent of control binding) is 144% [activator] (active). For `NS(=O)(=O)c1ccc(CCNC(=O)CCCn2c(SCC(=O)N3CCCC3)nc3ccsc3c2=O)cc1` the value was 103%; for `Cc1nc(Nc2ccc(S(=O)(=O)N3CCCC3)cc2)c2nnn(Cc3ccccc3)c2n1`, 101%. For `Cc1nc2cc(NC(=O)Nc3cccc(F)c3)ccc2n1C` the value was 97.9%; for `COc1cccc(C(=O)NCCSc2ccc(Br)cc2)c1`, 20.7% (active). Consider `Cc1ccc(N2C(=O)C3C(c4ccccc4)(C2=O)C3(c2ccccc2)c2ccccc2)cc1` (stereo unspecified), for which the response (percent of control binding) is 23.3% (active). Consider `CCOC(=O)NNc1cc(C(F)(F)F)ccn1`, for which the response (percent of control binding) was 133%. Take `O=C(Nc1ccn(Cc2ccccc2)n1)c1cccc(F)c1`: the response (percent of control binding) is 103%. As for `CN(C)S(=O)(=O)c1cccc(-c2nn(-c3ccccc3)cc2/C=C2\SC(=S)N(CC(=O)O)C2=O)c1`, the response (percent of control binding) was 99.8%.

In the case of `Cc1cccc(C(=O)NNC(=O)c2cccc([N+](=O)[O-])c2)c1`, the response (percent of control binding) was 101%. For `CCCCCN(C(=O)NC(=O)Nc1cccc(C)c1C)S(C)(=O)=O` the value was 102%; for `Cc1c(NC(=O)C(=O)N/N=C/c2cccs2)c(=O)n(-c2ccccc2)n1C`, 103%. In the case of `COc1ccc(CC(=O)N[C@@H](CCSC)c2nc3ccccc3[nH]2)cc1`, the response (percent of control binding) is 106%. Regarding `Cc1cc(=O)[nH]c(SCC(=O)Nc2ccc(Br)cc2)n1`, the response (percent of control binding) is 93.2%. On to `O=C(CN1CCCCC1)N1c2ccccc2Sc2ccc(C(F)(F)F)cc21`, for which the response (percent of control binding) is 22.7% (active). Consider `CN1CCN(C2=NCCO2)CC1`, for which the response (percent of control binding) was 100%. For `Oc1ccc2ccccc2c1N=Nc1nccs1`, the response (percent of control binding) was 99.8%. `Cc1ncn2cc(-c3ccc(Cl)cc3Cl)[nH]c(=O)c12`: the response (percent of control binding) was 102%. For `O=C(Cn1nnc(N2CCCCC2)n1)c1ccc(Cl)c(Cl)c1`, the response (percent of control binding) was 97.6%.

As to `Cc1cccc(C)c1OCC(O)CN1CCCCC1` (stereo unspecified), the response (percent of control binding) was 99.3%.

As to `O=C(CCc1ccccc1)Nc1ccc(NC(=O)C2CCCCC2)nc1`, the response (percent of control binding) was 105%. Consider `S=c1[nH]nc(CSCc2ccc(Cl)cc2Cl)n1-c1ccccc1`, for which the response (percent of control binding) was 92.7%.

As for `O=C(Oc1cccc(N2C(=O)C3C4c5ccccc5C(c5ccccc54)C3C2=O)c1)c1ccco1` (stereo unspecified), the response (percent of control binding) is 102%. Regarding `O=[N+]([O-])c1ccccc1Nc1ccc(O)cc1`, the response (percent of control binding) was 102%. Regarding `O=C(NNc1c2ccccc2nc2ccccc12)c1cc2ccccc2cc1O`, the response (percent of control binding) is 98.1%. As to `Cc1ccc(C(=O)NCC(=O)O)s1`, the response (percent of control binding) is 102%. For `Cc1ccccc1OCC(O)CN1CCN(c2ccccn2)CC1` (stereo unspecified) the value was 99.3%; for `O=C(CSc1ncn[nH]1)Nc1nsc(-c2ccccc2)n1`, 79%.
